Source: PubChem BioAssay
GLD-1 RNA inh – GLD-1-TGE RNA interaction inhibition (C. elegans); Q17339; purified GLD-1 + fluorescein TGE RNA, fluorescence polarization; inhibition, % at 5.96 µM; 0.44% of 320,000 active;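 active means percent inhibition above a per-plate cutoff, the plate mean of test compounds plus 3 SD, cut at about 30% in these data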
BCLXL inh – blocks human Bcl-xL binding to Bim BH3 peptide; Q07817; GST-Bcl-xL / FITC-Bim BH3 peptide fluorescence polarization; inhibition, % at 10.9 µM; 0.7% of 320,000 active; AID 2129;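 active means inhibition above the mean of all tested compounds plus 3 SD, cutoff set per campaign, cut at about 30% in these data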;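 further: inhibitors lower millipolarization by displacing the labeled peptide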
MCL1-BIM inh – inhibitors of human MCL1 binding to BIM-BH3 peptide. GST-MCL1 / FITC-Bim-BH3 fluorescence polarization. inhibition, % at 10.9 µM. 0.68% of 320,000 active;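 active means inhibition above the mean inhibition of all tested compounds plus 3 SD, set per campaign, cut at about 40% in these data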;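 further: higher means more loss of mP so more displacement of Bim peptide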
Target sequence (Q07820 whole entry, looked up): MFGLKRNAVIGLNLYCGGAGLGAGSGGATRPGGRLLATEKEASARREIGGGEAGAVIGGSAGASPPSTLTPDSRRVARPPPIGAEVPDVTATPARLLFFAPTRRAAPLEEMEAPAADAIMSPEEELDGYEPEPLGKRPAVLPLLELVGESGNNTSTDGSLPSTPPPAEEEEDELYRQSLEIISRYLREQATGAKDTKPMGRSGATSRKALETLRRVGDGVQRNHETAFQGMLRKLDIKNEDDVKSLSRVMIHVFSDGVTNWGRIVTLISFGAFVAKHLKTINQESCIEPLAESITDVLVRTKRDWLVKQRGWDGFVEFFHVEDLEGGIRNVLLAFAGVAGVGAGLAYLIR
MEX-5 binding – C. elegans MEX-5 TCR-2 RNA binding activity; 0.38% of 300,000 active; MEX-5/FITC-TCR2 RNA binding, fluorescence polarization; active compounds read low; AID 1832; activity score (negative = inhibition of binding), % at 10 µM; Q9XUB2;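 active means inhibition past about -25% in most replicates, and total fluorescence under double the plate's negative control median, limit read from the data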
E coli Lon inh – E. coli protease La inhibition | P0A9M0 | purified E. coli Lon protease, fluorescence polarization | inhibition, % at 7.94 µM | 0.42% of 360,000 active; in the data active means inhibition above about 13%, passing the limit was not always enough
EBV gp42 inh – inhibitors of Epstein-Barr virus glycoprotein 42; Fluorescence polarization binding assay, mP read-out; 0.42% of 220,000 active; AID 1085; Q1HVG2; inhibition, % (tested at 21.74 µM); in the data active means inhibition above about 50%
GLD-1 TGE cf – GLD-1 TGE RNA interaction inhibition, confirmation; GLD-1/FL-TGE RNA fluorescence polarization, biochemical; shares compounds with GLD-1 RNA inh; inhibition, % at 5.96 µM; 10% of 550 active; AID 2459;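 active means average inhibition across triplicates above the hit cutoff set in the primary screen, cut at about 32% in these data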
Numbers stand for hits; - = inactive; . = no result shown. Hits are enriched below; roughly 1.5% of the tested compounds scored in any of these assays.

SMILES | GLD-1 RNA inh | BCLXL inh | MCL1-BIM inh | MEX-5 binding | E coli Lon inh | EBV gp42 inh | GLD-1 TGE cf
Cc1[nH]nc2c1C1(CCOCC1)C(C#N)=C(N)O2 | - | - | - | - | - | - | .
Cc1cc2cc(OCC(=O)O)ccc2n1C | 39 | - | - | - | - | - | -
CCN(CC)S(=O)(=O)c1ccc(N2CCCC2)c(NS(=O)(=O)c2ccc(F)cc2)c1 | 34 | - | - | - | - | - | 57
O=C(Nc1ccnn1C1CCN(Cc2ccccc2OC(F)F)CC1)c1cccnc1 | - | - | - | - | - | . | .
O=C1COc2ccc(C(=O)COC(=O)CCSc3ccccc3)cc2N1 | 59 | - | - | - | - | - | -
CC1(C)CC(NC(=S)Nc2ccc(S(N)(=O)=O)cc2)CC(C)(C)N1 | - | - | - | - | - | - | .
COC(=O)c1ccc(CNC(=O)Cn2nnnc2CN(C)C(C)C)cc1 | 138 | - | - | - | - | . | -
O=C(CCN1CCCCO1)N1CCCC(N2CCN(c3ccc(F)cc3)CC2)C1 (stereo not drawn) | - | - | - | - | - | . | .
Cc1ccc(S(=O)(=O)c2cc3ccc(O)cc3oc2=O)cc1C | 32 | - | - | - | - | . | -
COc1ccc2nc(N3CCCCC3)c(C#N)cc2c1 | 46 | 32 | - | - | - | 58 | 65
CN1CCN(C(=S)c2ccc([N+](=O)[O-])cc2)CC1 | 79 | - | - | - | - | - | -
CS(=O)(=O)Nc1ccc(C(=O)NCCSCc2ccccc2)cc1 | - | - | - | - | - | - | .
Cn1c(=O)c(/C=C/c2ccccc2)nc2ccccc21 | 41 | 35 | 41 | - | - | - | -
Nn1c(-c2ccc(F)cc2)nc2ccccc2c1=O | - | - | - | - | - | . | .
Cc1nc(C)c(C(=O)O)s1 | - | - | - | - | - | - | .
CCSC1(SCC)N=C(N)C2(C#N)C(c3ccccc3)NC3=C(CCC3)C12C#N (stereo not drawn) | 50 | - | - | - | - | - | -
Cc1cnc(C(=O)Nc2ccccc2-c2ccc(C)o2)cn1 | 42 | 36 | - | - | - | - | -
CCCCC1=CC2=C(c3ccco3)C(=O)C(C)(OC(=O)c3ccc(OC)cc3)C(=O)C2=CN1Cc1ccc(OC)cc1 (stereo not drawn) | . | . | . | - | . | - | .
Nc1nnnn1/N=C/c1cc(Cl)ccc1O | 38 | - | - | - | - | . | 46
Cc1ccc(C)c(NC(=O)c2ccc3ccccc3n2)c1 | - | - | - | - | - | - | .
O=C1CCC/C1=c1\s/c(=C/c2cccnc2)c(=O)n1-c1ccccc1 | . | . | . | . | - | . | .
COc1ccc2c(c1)cc(C(=O)N[C@@H](Cc1ccccc1)C(=O)O)n2C | 44 | - | - | - | - | . | -
CC(=O)Oc1ccc(C(=O)[C@H]2[C@H]3C(=O)N(c4ccccc4)C(=O)[C@H]3[C@@H]3C=CC=NN32)cc1 | 31 | - | - | - | - | - | -
COc1ccc(N2C(=O)c3ccccc3C2O)cc1 (stereo not drawn) | - | - | - | - | - | . | .
CCCCCCc1cc2cc(S(=O)(=O)c3ccc(C)cc3)c(=O)oc2cc1O | 39 | - | - | - | - | - | -
SMILES | GLD-1 RNA inh | BCLXL inh | MCL1-BIM inh | MEX-5 binding | E coli Lon inh | EBV gp42 inh | GLD-1 TGE cf
COc1ccc(Nc2ncc3c(n2)CC(c2ccc(OC)cc2)CC3=O)cc1 (stereo not drawn) | 45 | - | - | - | - | - | -
CCOc1cccc(=O)c2c(C)n(C)c(C)c12 | 40 | - | - | - | - | - | -
O=C(Cc1cn(Cc2cccc(Cl)c2)c2ccccc12)N1CCCC1 | 54 | - | - | - | - | - | -
CCCCN(CC)CCCNC(=O)c1ccc2c(c1)N(CC)C(=O)c1ccccc1S2(=O)=O | - | - | - | - | - | . | .
CCOC(=O)CC(=O)CSc1nc2ccc(OC)cc2cc1C | 34 | 36 | 47 | - | - | - | -
Cc1cc(OC(=O)c2cc(Br)ccc2Cl)c([N+](=O)[O-])c(=O)[nH]1 | - | - | - | - | - | . | .
